A selection: hits, their analogues and other compounds. The true share with any hit is near 6.7%.
Pf Dd2 inh: P. falciparum Dd2 growth inhibitors, primary screen, SYBR Green fluorescence, single dose replicates; activity change, % at 10 µM; actives 2.3% (n = 94,000); 72 h; stronger effect = lower value; in the data active means activity change below about -80%; inconclusive means no clear call, values can overlap the other calls
C diff growth: C. difficile growth inhibitors, primary screen, HTS; Clostridium difficile clinical isolate growth, OD600, 24 h; stronger effect = lower value; AID 1259249, 2017; growth activity, negative = inhibition, % at 16 µg/mL (by protocol); actives 0.25% (n = 86,000);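 active means mean growth activity at or below -80% and every replicate also at or below -80%; inconclusive means mean at or below -80% but some replicate above -80%; inactive means mean growth activity above -80%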
T cruzi growth-1: T. cruzi intracellular proliferation inhibitors, primary screen, cell-based, beta-gal Tulahuen parasites, NIH3T3 host, luminescence; AID 624255, 2012; actives 5.9% (n = 77,000); T. cruzi beta-gal in NIH3T3, GalScreen luminescence, 90 h; inhibition, % at 8.34 µM;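 active means mean inhibition above about 93%, with at least 55% of replicates each passing it, limit read from the data, passing the limit was not always enough; inconclusive means only one of those two conditions holds; inactive means neither condition holds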
T cruzi growth-2: T. cruzi intracellular proliferation inhibitors, confirmation, cell-based, NIH3T3 host, beta-gal parasite, luminescence, cherry-pick; shares compounds with T cruzi growth-1; T. cruzi beta-gal in NIH3T3, GalScreen luminescence, 90 h; inhibition, % at 8.35 µM; actives 72% (n = 5,600); AID 651739, 2012;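 active means mean replicate inhibition above about 95% and at least 55% of replicates individually reaching it, limit read from the data; inconclusive means only one of the two criteria is met; inactive means neither criterion is met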
T cruzi growth-3: inhibitors of intracellular T. cruzi replication, confirmation, NIH3T3 host cells, beta-gal parasites, cherry-pick, set 2. T. cruzi beta-gal in NIH3T3, GalScreen luminescence, 90 h. inhibition, % at 2.09 µM. actives 21% (n = 5,600). shares compounds with T cruzi growth-1. AID 651740, 2012;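 active means mean inhibition above about 95%, with at least 55% of replicates also reaching it, limit read from the data; inconclusive means meets just one of the two conditions; inactive means meets neither condition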
3T3 cytotox: cytotoxicity in mouse NIH/3T3 fibroblasts, confirmation, cytotoxicity control for T. cruzi proliferation inhibitor project, cell-based, cherry-pick, single point. NIH/3T3 viability, CellTiter-Glo ATP luminescence, 90 h. actives 14% (n = 5,600). shares compounds with T cruzi growth-1. cytotoxicity (signal decrease), % at 8.35 µM;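 active means mean signal decrease across replicates above about 35% based on untreated-well scatter, with enough replicates individually passing, limit read from the data; inconclusive means no rule stated though some were filed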
3T3 cytotox 2: NIH/3T3 fibroblast cytotoxicity, confirmation, cytotoxicity control, cell-based, cherry-pick, single point, set 2; AID 651744, 2012; NIH/3T3 viability, CellTiter-Glo ATP luminescence, 90 h; inhibition, % at 24.9 µM; shares compounds with T cruzi growth-1; actives 56% (n = 5,600);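 active means mean loss of cell viability signal at or above a set limit, and enough replicates individually reaching it; inconclusive means meets only the mean limit or only the replicate share; inactive means meets neither condition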
Of the large screens only hits and unclear results are named; the others gave an inactive call (follow-up assays come after a bar, where shown).

CC(C)NC(=O)Nc1ccc2c(c1)C(=O)N([C@@H](C)CO)C[C@H](C)[C@H](CN(C)Cc1ccccc1)O2	none
C[C@H]1CN([C@@H](C)CO)C(=O)c2cc(C#CC3(O)CCCC3)cnc2O[C@H]1CN(C)C(=O)C1CCOCC1	none (no result: C diff growth, T cruzi growth-1)
COCC(=O)N1CC[C@@H]2[C@@H](CO)N(C)c3ccc(-c4ccccc4)cc3[C@@H]21	T cruzi growth-1 98 | T cruzi growth-2 104 | T cruzi growth-3 inactive | 3T3 cytotox inactive | 3T3 cytotox 2 inactive
C[C@@H]1CN([C@@H](C)CO)C(=O)c2cccc(NC(=O)C3CCCCC3)c2O[C@@H]1CN(C)Cc1ccc2c(c1)OCO2	none
C[C@@H]1CN([C@@H](C)CO)C(=O)c2cc(NS(=O)(=O)c3ccc(F)cc3)ccc2O[C@@H](C)CCCCO[C@H]1CN(C)Cc1ccc2c(c1)OCO2	none (no result: C diff growth)
CNC[C@@H]1Oc2cc(C#Cc3ccccc3OC)ccc2S(=O)(=O)N([C@@H](C)CO)C[C@H]1C	T cruzi growth-1 105 (no result: Pf Dd2 inh) | T cruzi growth-2 104 | T cruzi growth-3 inactive | 3T3 cytotox inactive | 3T3 cytotox 2 104
CCc1cnc(N2[C@@H](C#N)[C@H](c3ccc(-c4cccc(F)c4)cc3)[C@@H]2CO)s1	none
COc1ccc(S(=O)(=O)N2CCCCN3[C@H](CO)[C@H](c4ccc(C5=CCCC5)cc4)[C@H]3C2)cc1	none
C[C@H]1CN([C@@H](C)CO)C(=O)c2cccc(NS(C)(=O)=O)c2O[C@@H]1CN(C)CC1CCCCC1	none
O=C1[C@@H]2[C@H](C(=O)N1c1ccccc1)[C@@]13COC[C@H](c4ccccc4)N1C(=O)[C@]2(C(=O)NCc1ccccc1)O3	none (no result: Pf Dd2 inh, T cruzi growth-1)
C/C=C/c1ccc([C@H]2[C@@H](CO)N(CC3CCCC3)C23CN(C(=O)CC)C3)cc1	none (no result: T cruzi growth-1)
CS(=O)(=O)Nc1ccc2c(c1)[C@@H]1C[C@@H](CC(=O)N3CCc4ccccc4C3)O[C@@H](CO)[C@@H]1O2	none (no result: T cruzi growth-1)
C[C@H]1CCCCO[C@@H](CN(C)C(=O)NC2CCCCC2)[C@@H](C)CN([C@@H](C)CO)C(=O)c2cc(NC(=O)Nc3ccc(C(F)(F)F)cc3)ccc2O1	none
C[C@@H]1CCCCO[C@H](CN(C)Cc2ccc3c(c2)OCO3)[C@@H](C)CN([C@@H](C)CO)C(=O)c2cc(NC(=O)Nc3ccc(F)cc3)ccc2O1	T cruzi growth-1 105 | T cruzi growth-2 102 | T cruzi growth-3 104 | 3T3 cytotox inactive | 3T3 cytotox 2 105
C[C@H](CO)N1C[C@H](C)[C@H](CN(C)S(=O)(=O)c2ccccc2)OCCCC[C@H](C)Oc2ccc(NC(=O)Nc3ccccc3)cc2C1=O	T cruzi growth-1 100 (no result: C diff growth) | T cruzi growth-2 108 | T cruzi growth-3 inactive | 3T3 cytotox inactive | 3T3 cytotox 2 54
C[C@H](CO)N1C[C@H](C)[C@H](CN(C)C(=O)[C@@H](Cc2ccccc2)N(C)C)OCc2ccccc2-c2ccccc2C1=O	none
O=C(Nc1cccc(F)c1)N1CCCCN2[C@@H](CO)[C@@H](c3ccc(C#Cc4cccnc4)cc3)[C@@H]2C1	T cruzi growth-1 100.5 | T cruzi growth-2 106.1 | T cruzi growth-3 99.8 | 3T3 cytotox 59.1 | 3T3 cytotox 2 103.4
C[C@H]1CN([C@@H](C)CO)C(=O)c2c(c3ccccc3n2C)-c2ccccc2CO[C@H]1CN(C)C(=O)[C@H]1CCCN1C	none
CO[C@@H]1CN(C)C(=O)c2cc(NC(=O)c3cnccn3)ccc2OC[C@H](C)N(C(C)=O)C[C@@H]1C	none (no result: C diff growth, T cruzi growth-1)
COc1ccc(NC(=O)Nc2ccc3c(c2)C(=O)N([C@@H](C)CO)C[C@@H](C)[C@@H](CN(C)S(=O)(=O)c2ccc(OC)cc2)OCCCC[C@@H](C)O3)cc1	none
C[C@@H]1CCCCO[C@H](CN(C)C(=O)Nc2ccc3c(c2)OCO3)[C@H](C)CN([C@@H](C)CO)C(=O)c2cc(NS(=O)(=O)c3ccc(Cl)cc3)ccc2O1	T cruzi growth-1 inconclusive | T cruzi growth-2 102 | T cruzi growth-3 inactive | 3T3 cytotox inactive | 3T3 cytotox 2 inactive
Cc1ccc(S(=O)(=O)N(C)C[C@H]2OCCCC[C@@H](C)Oc3ccc(NS(=O)(=O)c4ccccc4)cc3C(=O)N([C@@H](C)CO)C[C@@H]2C)cc1	T cruzi growth-1 inconclusive | T cruzi growth-2 105 | T cruzi growth-3 inactive | 3T3 cytotox inactive | 3T3 cytotox 2 32
CNC(=O)C[C@H]1CC[C@@H]2[C@@H](COc3ccc(NC(=O)NCc4ccccc4)cc3C(=O)N2C)O1	none
Cc1noc(C)c1S(=O)(=O)N(C)C[C@@H]1Oc2ccc(NC(=O)C3CC3)cc2CC(=O)N([C@H](C)CO)C[C@@H]1C	none
CCNC(=O)C[C@@H]1CC[C@H]2[C@@H](COc3ccc(NS(=O)(=O)c4ccccc4C)cc3C(=O)N2C)O1	none
C[C@H](CO)N1C[C@H](C)[C@H](CN(C)Cc2ccccc2F)Oc2cc(C3=CCCC3)ccc2S1(=O)=O	none
Cc1ccc(S(=O)(=O)N(C)C[C@@H]2Oc3ncc(-c4cccc(C(F)(F)F)c4)cc3C(=O)N([C@H](C)CO)C[C@@H]2C)cc1	T cruzi growth-1 126 | T cruzi growth-2 106 | T cruzi growth-3 inactive | 3T3 cytotox 48 | 3T3 cytotox 2 43
C[C@H]1CN([C@@H](C)CO)S(=O)(=O)c2ccc(-c3ccncc3)cc2O[C@@H]1CN(C)Cc1ccccc1	none
CN(C)C(=O)c1cccc(-c2ccc([C@H]3[C@@H](CO)N4CCCCN(C(=O)C5CCC5)C[C@@H]34)cc2)c1	T cruzi growth-1 105 | T cruzi growth-2 inactive | T cruzi growth-3 inactive | 3T3 cytotox inactive | 3T3 cytotox 2 inactive
C[C@@H]1CCCCO[C@@H](CN(C)C(=O)Cc2ccccc2)[C@H](C)CN([C@H](C)CO)C(=O)c2cc(NS(=O)(=O)c3cccs3)ccc2O1	none
O=C(Nc1ccc(F)cc1)Nc1ccc2c(c1)[C@H]1C[C@@H](CC(=O)N3CCCCC3)O[C@H](CO)[C@H]1O2	none
CCc1cnc(N2[C@@H](C#N)[C@@H](c3ccc(-c4cccc(F)c4)cc3)[C@@H]2CO)s1	T cruzi growth-1 108 | T cruzi growth-2 101 | T cruzi growth-3 106 | 3T3 cytotox inactive | 3T3 cytotox 2 60
C[C@H](CO)N1C[C@H](C)[C@H](CN(C)C(=O)Nc2ccc(C(F)(F)F)cc2)Oc2cc(-c3ccncc3)ccc2S1(=O)=O	none
C[C@@H]1CN([C@@H](C)CO)C(=O)c2cc(NC(=O)Nc3ccc(F)cc3)ccc2O[C@@H](C)CCCCO[C@@H]1CN(C)S(=O)(=O)c1ccc(F)cc1	Pf Dd2 inh inconclusive
COc1ccc(NC(=O)N2CCCCN3[C@H](CO)[C@@H](c4ccc(C#Cc5ccccc5)cc4)[C@@H]3C2)cc1	T cruzi growth-1 112.3 | T cruzi growth-2 inactive | T cruzi growth-3 inactive | 3T3 cytotox 36.9 | 3T3 cytotox 2 104.2
OC[C@H]1[C@@H](c2ccc(C#CC3(O)CCCC3)cc2)[C@H]2CN(Cc3ccncc3)CCCCN21	none

Assay outcomes: PubChem BioAssay, Broad Institute
